Measurements: ChEMBL document CHEMBL1961873, “Compounds: GSK PKIS; Assays: Nanosyn kinase panel” (2012)

Tests used:
[1] = target: Tyrosine-protein kinase Fyn (Homo sapiens) (UniProt P06241); settings: at 1 µM
[2] = target: Tyrosine-protein kinase HCK (Homo sapiens) (UniProt P08631); settings: at 0.1 µM
[3] = target: Tyrosine-protein kinase HCK (Homo sapiens) (UniProt P08631); settings: at 1 µM
[4] = target: Insulin-like growth factor 1 receptor (Homo sapiens) (UniProt P08069); settings: at 0.1 µM
[5] = target: Insulin-like growth factor 1 receptor (Homo sapiens) (UniProt P08069); settings: at 1 µM
[6] = target: Insulin receptor (Homo sapiens) (UniProt P06213); settings: at 0.1 µM
[7] = target: Insulin receptor (Homo sapiens) (UniProt P06213); settings: at 1 µM
[8] = target: Insulin receptor-related protein (Homo sapiens) (UniProt P14616); settings: at 0.1 µM
[9] = target: Insulin receptor-related protein (Homo sapiens) (UniProt P14616); settings: at 1 µM
[10] = target: T1, Tyrosine-protein kinase ITK/TSK (Homo sapiens) (UniProt Q08881); settings: at 0.1 µM
T1 sequence (whole entry): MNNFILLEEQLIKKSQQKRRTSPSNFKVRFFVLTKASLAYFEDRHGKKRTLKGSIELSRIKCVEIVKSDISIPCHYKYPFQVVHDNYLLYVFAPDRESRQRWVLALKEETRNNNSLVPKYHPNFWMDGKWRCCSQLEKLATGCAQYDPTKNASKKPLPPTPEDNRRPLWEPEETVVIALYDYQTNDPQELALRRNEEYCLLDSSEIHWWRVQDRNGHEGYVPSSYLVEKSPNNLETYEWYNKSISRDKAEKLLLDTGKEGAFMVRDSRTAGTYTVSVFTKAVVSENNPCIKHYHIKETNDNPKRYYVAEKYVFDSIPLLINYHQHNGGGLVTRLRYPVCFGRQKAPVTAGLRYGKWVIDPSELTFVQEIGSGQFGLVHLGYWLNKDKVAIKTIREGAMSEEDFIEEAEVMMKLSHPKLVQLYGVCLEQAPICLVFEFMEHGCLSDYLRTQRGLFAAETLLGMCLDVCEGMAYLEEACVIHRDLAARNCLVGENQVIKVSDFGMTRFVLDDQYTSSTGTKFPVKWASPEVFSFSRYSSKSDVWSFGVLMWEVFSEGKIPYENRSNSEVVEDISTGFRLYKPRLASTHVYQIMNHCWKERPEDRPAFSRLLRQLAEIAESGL

[11] = target: T1, Tyrosine-protein kinase ITK/TSK (Homo sapiens); settings: at 1 µM
[12] = target: Tyrosine-protein kinase JAK1 (Homo sapiens) (UniProt P23458); settings: at 0.1 µM
[13] = target: Tyrosine-protein kinase JAK1 (Homo sapiens) (UniProt P23458); settings: at 1 µM
[14] = target: Tyrosine-protein kinase JAK2 (Homo sapiens) (UniProt O60674); settings: at 0.1 µM
[15] = target: Tyrosine-protein kinase JAK2 (Homo sapiens) (UniProt O60674); settings: at 1 µM
[16] = target: T2, Tyrosine-protein kinase JAK3 (Homo sapiens) (UniProt P52333); settings: at 0.1 µM
T2 sequence (whole entry): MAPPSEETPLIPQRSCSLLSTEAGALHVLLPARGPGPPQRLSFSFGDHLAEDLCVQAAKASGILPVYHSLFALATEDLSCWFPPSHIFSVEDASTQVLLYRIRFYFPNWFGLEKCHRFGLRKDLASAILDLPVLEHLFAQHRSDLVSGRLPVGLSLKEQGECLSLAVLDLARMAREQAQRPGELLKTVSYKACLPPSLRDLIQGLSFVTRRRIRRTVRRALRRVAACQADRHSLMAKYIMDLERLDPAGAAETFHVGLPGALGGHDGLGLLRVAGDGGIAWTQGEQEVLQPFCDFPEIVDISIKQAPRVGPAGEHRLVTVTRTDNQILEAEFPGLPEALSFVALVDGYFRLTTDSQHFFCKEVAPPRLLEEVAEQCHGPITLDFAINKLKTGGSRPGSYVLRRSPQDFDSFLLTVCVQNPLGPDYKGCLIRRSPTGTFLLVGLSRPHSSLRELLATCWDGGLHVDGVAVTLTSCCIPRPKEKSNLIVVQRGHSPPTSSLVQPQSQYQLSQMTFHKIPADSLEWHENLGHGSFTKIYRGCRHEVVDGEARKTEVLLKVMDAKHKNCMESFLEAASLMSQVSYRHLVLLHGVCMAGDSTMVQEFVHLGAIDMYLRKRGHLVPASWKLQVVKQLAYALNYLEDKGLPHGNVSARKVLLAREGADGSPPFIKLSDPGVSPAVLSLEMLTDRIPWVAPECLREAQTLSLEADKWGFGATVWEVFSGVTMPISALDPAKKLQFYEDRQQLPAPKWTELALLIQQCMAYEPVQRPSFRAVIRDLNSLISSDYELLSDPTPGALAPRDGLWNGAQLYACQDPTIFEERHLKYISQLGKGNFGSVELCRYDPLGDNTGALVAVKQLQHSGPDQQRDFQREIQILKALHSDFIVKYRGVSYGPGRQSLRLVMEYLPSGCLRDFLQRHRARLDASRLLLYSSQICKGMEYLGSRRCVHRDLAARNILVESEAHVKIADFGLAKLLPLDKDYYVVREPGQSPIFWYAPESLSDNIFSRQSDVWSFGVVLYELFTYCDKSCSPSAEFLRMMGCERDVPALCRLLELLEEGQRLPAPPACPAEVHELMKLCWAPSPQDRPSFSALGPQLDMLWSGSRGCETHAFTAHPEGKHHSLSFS

[17] = target: T2, Tyrosine-protein kinase JAK3 (Homo sapiens); settings: at 1 µM
[18] = target: Vascular endothelial growth factor receptor 2 (Homo sapiens) (UniProt P35968); settings: at 0.1 µM
[19] = target: Vascular endothelial growth factor receptor 2 (Homo sapiens) (UniProt P35968); settings: at 1 µM
[20] = target: Mast/stem cell growth factor receptor Kit (Homo sapiens) (UniProt P10721); settings: at 0.1 µM;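 further: values are mean inhibition of KIT, from the GSK PKIS dataset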
Chain of Mast/stem cell growth factor receptor Kit (Homo sapiens) (P10721 whole entry): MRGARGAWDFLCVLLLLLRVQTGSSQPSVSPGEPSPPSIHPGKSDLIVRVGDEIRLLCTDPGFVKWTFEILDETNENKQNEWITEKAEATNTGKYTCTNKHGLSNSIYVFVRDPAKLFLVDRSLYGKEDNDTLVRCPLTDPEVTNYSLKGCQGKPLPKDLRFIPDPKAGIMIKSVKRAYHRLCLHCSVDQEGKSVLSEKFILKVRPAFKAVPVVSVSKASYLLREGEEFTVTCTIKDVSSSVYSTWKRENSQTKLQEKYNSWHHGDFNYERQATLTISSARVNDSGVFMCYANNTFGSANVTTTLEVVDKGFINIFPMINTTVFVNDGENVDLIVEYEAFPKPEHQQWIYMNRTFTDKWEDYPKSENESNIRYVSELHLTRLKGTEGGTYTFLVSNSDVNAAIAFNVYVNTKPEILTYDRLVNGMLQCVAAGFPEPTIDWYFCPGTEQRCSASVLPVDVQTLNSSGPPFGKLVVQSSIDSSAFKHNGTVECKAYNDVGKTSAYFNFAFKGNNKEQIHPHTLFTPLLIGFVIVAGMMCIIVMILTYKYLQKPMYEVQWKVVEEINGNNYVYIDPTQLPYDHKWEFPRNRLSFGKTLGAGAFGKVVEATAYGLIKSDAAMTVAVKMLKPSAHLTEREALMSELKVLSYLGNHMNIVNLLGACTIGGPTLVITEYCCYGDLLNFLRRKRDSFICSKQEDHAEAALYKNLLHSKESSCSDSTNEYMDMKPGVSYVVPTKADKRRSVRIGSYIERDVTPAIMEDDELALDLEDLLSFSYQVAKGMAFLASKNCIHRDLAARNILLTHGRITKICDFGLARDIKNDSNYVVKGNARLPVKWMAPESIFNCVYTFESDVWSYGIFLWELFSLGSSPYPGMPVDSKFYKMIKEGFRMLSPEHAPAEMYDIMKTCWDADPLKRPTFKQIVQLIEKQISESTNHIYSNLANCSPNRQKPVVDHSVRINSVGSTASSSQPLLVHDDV

Chain of Tyrosine-protein kinase JAK2 (Homo sapiens) (O60674 whole entry): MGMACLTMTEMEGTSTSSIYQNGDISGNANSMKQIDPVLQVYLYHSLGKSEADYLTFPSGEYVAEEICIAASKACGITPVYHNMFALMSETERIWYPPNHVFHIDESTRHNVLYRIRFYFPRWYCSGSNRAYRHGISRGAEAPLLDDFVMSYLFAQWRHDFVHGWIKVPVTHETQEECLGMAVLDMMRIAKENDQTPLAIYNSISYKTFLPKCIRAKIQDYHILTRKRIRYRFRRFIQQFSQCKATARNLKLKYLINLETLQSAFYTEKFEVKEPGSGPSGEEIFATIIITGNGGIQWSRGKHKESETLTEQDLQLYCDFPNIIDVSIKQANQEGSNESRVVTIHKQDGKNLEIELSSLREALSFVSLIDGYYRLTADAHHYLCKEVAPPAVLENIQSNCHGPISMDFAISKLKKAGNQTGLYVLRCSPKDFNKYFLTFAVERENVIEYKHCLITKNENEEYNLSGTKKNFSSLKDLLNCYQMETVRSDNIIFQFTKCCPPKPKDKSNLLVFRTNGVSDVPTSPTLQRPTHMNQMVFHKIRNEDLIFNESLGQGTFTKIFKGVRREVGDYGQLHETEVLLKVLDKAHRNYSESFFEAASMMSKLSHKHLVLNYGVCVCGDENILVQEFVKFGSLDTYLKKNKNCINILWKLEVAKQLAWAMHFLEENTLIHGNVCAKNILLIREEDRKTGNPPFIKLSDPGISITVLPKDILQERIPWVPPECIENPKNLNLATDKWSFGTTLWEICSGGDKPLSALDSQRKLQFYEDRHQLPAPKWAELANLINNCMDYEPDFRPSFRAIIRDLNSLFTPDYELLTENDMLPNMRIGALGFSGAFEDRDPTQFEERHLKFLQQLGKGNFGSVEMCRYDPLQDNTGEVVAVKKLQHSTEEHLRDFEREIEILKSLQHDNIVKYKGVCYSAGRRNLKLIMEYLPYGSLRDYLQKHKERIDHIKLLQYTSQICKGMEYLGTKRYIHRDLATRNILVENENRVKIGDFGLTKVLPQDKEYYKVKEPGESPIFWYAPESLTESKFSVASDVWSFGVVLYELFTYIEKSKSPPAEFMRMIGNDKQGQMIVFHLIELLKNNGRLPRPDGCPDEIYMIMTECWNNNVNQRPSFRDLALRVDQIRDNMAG
Chain of Insulin-like growth factor 1 receptor (Homo sapiens) (P08069 31-736 limits assumed): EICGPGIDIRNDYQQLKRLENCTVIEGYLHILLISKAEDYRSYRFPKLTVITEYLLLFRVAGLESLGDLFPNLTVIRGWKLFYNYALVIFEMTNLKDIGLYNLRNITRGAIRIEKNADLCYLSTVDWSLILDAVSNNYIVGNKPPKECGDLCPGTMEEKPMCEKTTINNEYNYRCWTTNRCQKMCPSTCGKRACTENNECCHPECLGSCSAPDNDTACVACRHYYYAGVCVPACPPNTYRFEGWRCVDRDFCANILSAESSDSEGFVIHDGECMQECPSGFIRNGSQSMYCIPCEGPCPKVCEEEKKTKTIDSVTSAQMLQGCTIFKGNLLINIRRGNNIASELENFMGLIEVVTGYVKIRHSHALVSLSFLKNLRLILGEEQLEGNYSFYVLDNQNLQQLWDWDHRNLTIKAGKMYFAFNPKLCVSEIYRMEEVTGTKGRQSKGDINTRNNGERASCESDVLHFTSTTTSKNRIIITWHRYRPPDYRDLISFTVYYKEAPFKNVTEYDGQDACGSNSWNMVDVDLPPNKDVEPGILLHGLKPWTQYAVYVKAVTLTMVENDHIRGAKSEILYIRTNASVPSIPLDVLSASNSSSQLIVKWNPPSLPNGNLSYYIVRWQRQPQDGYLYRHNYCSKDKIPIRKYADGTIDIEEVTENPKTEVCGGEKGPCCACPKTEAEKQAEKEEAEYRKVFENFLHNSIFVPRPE
Chain of Insulin-like growth factor 1 receptor (Homo sapiens) (P08069 741-1367 limits assumed): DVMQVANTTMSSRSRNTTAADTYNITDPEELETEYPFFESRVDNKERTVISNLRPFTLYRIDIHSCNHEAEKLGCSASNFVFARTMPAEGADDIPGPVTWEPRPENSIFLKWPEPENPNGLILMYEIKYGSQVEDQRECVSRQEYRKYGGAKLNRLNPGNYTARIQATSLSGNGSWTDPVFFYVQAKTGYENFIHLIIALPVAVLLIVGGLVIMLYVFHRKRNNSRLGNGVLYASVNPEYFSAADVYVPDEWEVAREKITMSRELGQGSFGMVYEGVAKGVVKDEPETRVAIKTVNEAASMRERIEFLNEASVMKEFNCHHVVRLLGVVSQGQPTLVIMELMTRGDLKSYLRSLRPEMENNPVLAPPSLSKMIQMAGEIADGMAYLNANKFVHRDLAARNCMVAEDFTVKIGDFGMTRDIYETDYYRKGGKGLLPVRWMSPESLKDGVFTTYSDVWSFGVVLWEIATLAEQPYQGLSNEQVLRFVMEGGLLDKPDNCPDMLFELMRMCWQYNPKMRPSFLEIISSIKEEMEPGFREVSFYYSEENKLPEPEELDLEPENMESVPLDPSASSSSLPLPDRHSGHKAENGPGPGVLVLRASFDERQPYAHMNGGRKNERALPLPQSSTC
Chain of Vascular endothelial growth factor receptor 2 (Homo sapiens) (P35968 whole entry): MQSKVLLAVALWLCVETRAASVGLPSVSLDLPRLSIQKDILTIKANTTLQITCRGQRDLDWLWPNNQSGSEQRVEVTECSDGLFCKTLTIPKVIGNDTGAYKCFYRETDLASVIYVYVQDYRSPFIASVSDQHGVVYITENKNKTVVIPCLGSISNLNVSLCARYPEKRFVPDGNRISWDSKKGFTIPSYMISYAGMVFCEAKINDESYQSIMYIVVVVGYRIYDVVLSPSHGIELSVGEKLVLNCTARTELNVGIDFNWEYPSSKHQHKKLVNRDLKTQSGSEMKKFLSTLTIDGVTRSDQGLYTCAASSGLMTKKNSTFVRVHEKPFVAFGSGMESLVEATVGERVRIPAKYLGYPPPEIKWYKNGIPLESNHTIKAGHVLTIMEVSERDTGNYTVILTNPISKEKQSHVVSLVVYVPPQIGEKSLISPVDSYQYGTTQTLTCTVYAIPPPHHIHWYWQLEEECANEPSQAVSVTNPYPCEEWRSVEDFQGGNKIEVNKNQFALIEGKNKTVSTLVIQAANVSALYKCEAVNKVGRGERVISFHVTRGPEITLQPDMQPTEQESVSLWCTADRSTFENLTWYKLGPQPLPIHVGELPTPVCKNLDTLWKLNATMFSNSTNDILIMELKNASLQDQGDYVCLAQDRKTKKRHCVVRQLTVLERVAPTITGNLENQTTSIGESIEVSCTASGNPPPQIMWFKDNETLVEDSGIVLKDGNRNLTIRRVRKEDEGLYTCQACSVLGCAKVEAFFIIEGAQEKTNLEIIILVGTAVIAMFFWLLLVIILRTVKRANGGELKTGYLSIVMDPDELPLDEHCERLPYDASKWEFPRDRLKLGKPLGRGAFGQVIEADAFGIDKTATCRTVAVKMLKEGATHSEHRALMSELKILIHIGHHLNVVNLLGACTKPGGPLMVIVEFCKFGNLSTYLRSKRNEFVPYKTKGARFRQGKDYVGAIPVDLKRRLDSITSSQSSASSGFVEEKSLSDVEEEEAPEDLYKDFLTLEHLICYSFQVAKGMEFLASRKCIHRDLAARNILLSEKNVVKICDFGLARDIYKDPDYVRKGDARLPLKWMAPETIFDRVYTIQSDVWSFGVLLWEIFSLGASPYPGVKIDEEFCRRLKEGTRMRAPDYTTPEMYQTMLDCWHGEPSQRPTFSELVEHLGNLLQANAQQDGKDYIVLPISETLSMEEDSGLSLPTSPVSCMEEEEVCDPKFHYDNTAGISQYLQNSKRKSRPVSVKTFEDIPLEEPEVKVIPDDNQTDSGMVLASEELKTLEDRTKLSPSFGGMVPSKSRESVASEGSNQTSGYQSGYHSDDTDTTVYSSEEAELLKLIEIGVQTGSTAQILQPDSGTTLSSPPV

Compound | inhibition [1] [%] | inhibition [2] [%] | inhibition [3] [%] | inhibition [4] [%] | inhibition [5] [%] | inhibition [6] [%] | inhibition [7] [%] | inhibition [8] [%] | inhibition [9] [%] | inhibition [10] [%] | inhibition [11] [%] | inhibition [12] [%] | inhibition [13] [%] | inhibition [14] [%] | inhibition [15] [%] | inhibition [16] [%] | inhibition [17] [%] | inhibition [18] [%] | inhibition [19] [%] | inhibition [20] [%]
COc1ccc(-c2nn3ncccc3c2-c2ccnc(Nc3ccc4c(c3)OCCO4)n2)cc1 | 36.6 | 13.4 | 46 | -3.1 | 7.28 | 1.21 | 24.1 | 0.02 | 3.24 | -1.45 | 0.71 | 1.48 | 1.48 | -0.19 | -0.78 | -1.66 | -0.04 | 11.3 | 64 | 40.5
CCCN1CCC(c2ccc(Nc3nc(Nc4cc(F)ccc4C(N)=O)c4cc[nH]c4n3)c(OC)c2)CC1 | 25.1 | 5.95 | 11.5 | 91.8 | 93.6 | 97.5 | 97.3 | 93.3 | 97.2 | 1.62 | 7.34 | 2.55 | 20.8 | 0.71 | 2.85 | -0.92 | 0.07 | 6.99 | 18.6 | 7.64
CNC(=O)c1cccc(C#Cc2cncnc2Nc2ccc(OCc3cccc(F)c3)c(Cl)c2)c1 | 5.06 | 2.16 | 2.54 | -0.34 | -0.55 | -2.02 | -0.61 | 0.75 | 0.96 | -0.18 | -0.18 | -1.06 | 7.9 | 0.28 | 1.34 | -1.04 | 1.79 | 1.34 | 3.79 | 2.56
CCn1c(-c2nonc2N)nc2c(C#CC(C)(C)O)ncc(OC3CCNCC3)c21 | 5.91 | 3.4 | 7.03 | 1.97 | 2.36 | 1.46 | 3.32 | 1.16 | 2.07 | 1.99 | 2.09 | 3.54 | 3.51 | 1.5 | 2.39 | -2.24 | -1.24 | 27.1 | 76.1 | 2.24
COc1cc2c(cc1Nc1nc(Nc3ccsc3C(N)=O)c3cc[nH]c3n1)N(C(=O)CN(C)C)CCC2(C)C | 1.15 | 6.46 | 12.9 | 98.1 | 97.1 | 98.7 | 98 | 98 | 97.9 | 1.74 | 3.88 | 4.13 | 2.78 | 0.97 | 0.03 | 0.41 | 1.42 | 8.34 | 14.1 | 18.8
COc1ccc2c(-c3ccnc(Nc4cccc(OC(F)(F)F)c4)n3)cnn2n1 | 7.69 | 5.89 | 11.3 | 3.31 | 5.36 | 4.34 | 8.18 | 4.74 | 3.42 | 1.46 | 2.38 | 4.66 | 13 | 1.65 | 10.9 | -0.93 | 2.75 | 6.22 | 14.8 | 10.7
CCn1c(-c2nonc2N)nc2cnc(Oc3cccc(NC(=O)c4ccc(N(C)C)cc4)c3)cc21 | 1.97 | 4.12 | 4.03 | -0.26 | 0.33 | 2.97 | 3.14 | -0.46 | 0.53 | 0.98 | 0.86 | 0.78 | 2.7 | 0.7 | 0.27 | -0.01 | -1.1 | 2.18 | 8.86 | 0.97
COc1ccc(-c2oc3ncnc(N)c3c2-c2ccc(NC(=O)Nc3cc(C(F)(F)F)ccc3F)cc2)cc1 | 52.1 | 31 | 86.1 | 4.58 | 7.94 | 4.98 | 27.2 | 1.97 | 6.8 | 5.01 | 40.8 | 14.6 | 43.3 | 2.04 | 14.4 | 1.04 | 3.12 | 75.4 | 73.7 | 37.9
Fc1ccc(-c2nn3ccccc3c2-c2ccncc2)cc1 | 1.04 | 1.96 | 5.95 | 0.6 | 0.31 | 1.92 | 4.03 | -0.72 | 0.71 | 1.1 | 1.56 | 0.87 | -0.62 | 0.36 | 1.23 | -0.48 | 0.18 | 3.84 | 9.61 | 1.23
CNC(=O)c1cc(-c2ccc(F)cc2)cc(-c2ccc(S(=O)(=O)N3CCCC3)cc2)c1N | 5.48 | 2.71 | 3.16 | 0.57 | 1.32 | 4.78 | 5.39 | -0.17 | 1.33 | 1.41 | 0.87 | 0.17 | 1.74 | 1.75 | 3.18 | -1.74 | -0.38 | 1.67 | 6.2 | 3.86
Clc1ccc(-c2nn3ncccc3c2-c2ccnc(Nc3ccccc3)n2)cc1 | 43.5 | 7.64 | 34.1 | 3.71 | 5.4 | 2.64 | 4.44 | 0.65 | 0.7 | 1.38 | 2.29 | -4.43 | -2.06 | 1.44 | 0.88 | 0.42 | 2.99 | 11.2 | 42.1 | 11.7
CC(C)(CO)CNC(=O)c1ccc2c(c1)/C(=N/Nc1ccc(S(N)(=O)=O)cc1)C(=O)N2 | 53.7 | 0.91 | 21.2 | -4.8 | -2.3 | -1.59 | -0.37 | -2 | -2.31 | -1.6 | 1.2 | 1.29 | 2.13 | -1.03 | 1.02 | -0.67 | 13.5 | 9.03 | 56 | -4.53
COc1cccc(-c2c[nH]c3c(N/N=C/c4ccncc4)ncnc23)c1 | 58.7 | 12.8 | 51.8 | 0.05 | 2.22 | 1.17 | 3.79 | 3.25 | 2.79 | 1.15 | 3.59 | 4.4 | 15.3 | 1.76 | 15.1 | 0.32 | 24.9 | 17.6 | 61 | 45.5
CS(=O)(=O)CCNCc1coc(-c2ccc3ncnc(Nc4ccc(OCc5ccccc5)cc4)c3c2)c1 | 12.2 | 4.78 | 9.64 | 0.62 | 2.16 | 3.09 | 2.56 | -0.04 | 3.03 | 0.65 | 1.57 | -1.63 | 0.69 | 1.12 | 1.93 | -1.53 | 0.54 | 4.63 | 7.45 | -0.21
